# Test results taken from PubChem BioAssay (Tox21).
# Values joined by “and” are separate entries in the source; they are usually repeats but may differ in a detail not shown here. Equal values may be shown once. Inconclusive results are not listed. A call without a number means that no potency is given here. The source holds several records for some structures; these can differ, active in one and inactive in another. Active and inactive are the calls of the source. The call rests on the fitted dose curve; in most records, active means well fitted cell-killing curve with a large enough effect in the repeat runs; inconclusive means weak or mixed curves, or effect the other way; inactive means flat fitted curve, though single readings scatter.
# Test: qHTS assay to identify small molecule agonists of the sonic hedgehog signaling (Shh) pathway - cell viability counter screen (AID 1259366); further: nearly all actives have a fitted effect of over 50% in size
# Conditions: NIH/3T3 Gli1-Luc viability, CellTiter-Fluor, 24 h; series mostly up to 92.4 µM
# Procedure, shortened: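 After a 4hr attachment at 37C, NIH/3T3 cells bearing an integrated Gli1-driven luciferase reporter were dosed with compounds. Treatment lasted 24hr, with the final hour including CellTiter-Fluor for a fluorescence viability measurement.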
# Potency means the concentration at half of the fitted maximal effect.
Compound,Potency,"viability change, negative = cytotoxic"
Nc1nc2c(ncn2COCCO)c(=O)[nH]1,inactive,–
CC(C)NC[C@@H](O)COc1ccc(CC(N)=O)cc1,inactive,–
CCc1cccc(CC)c1NC(=O)CN(CC(=O)O)CC(=O)O,inactive,–
CC(=O)Oc1cc2c(s1)CCN(C(C(=O)C1CC1)c1ccccc1F)C2 (stereo unspecified),inactive,–
Cc1c(C)c2c(c(C)c1OC(=O)c1cccnc1)CC[C@@](C)(CCC[C@H](C)CCC[C@H](C)CCCC(C)C)O2,inactive,–
O=C(O)c1cc(=O)c2ccccc2o1,inactive,–
CCN(CC)C(=O)c1cc(S(=O)(=O)Cc2ccccc2)c(N2CCC(c3ccccc3)CC2)cc1N(CC)CCN(C)C,13.5 µM (active),–
Cc1c(F)c(N2CCNC(C)C2)cc2c1c(=O)c(C(=O)O)cn2C1CC1 (stereo unspecified),inactive,–
O=C(O)c1cc(-c2ccc(F)cc2F)ccc1O,inactive,–
CC[N+](CC)(CC)CCOc1ccc(/C=C/c2ccccc2)cc1,inactive,–
O=c1[nH]c(=O)n([C@H]2C[C@H](O)[C@@H](CO)O2)cc1F,inactive,–
Cc1cccc(C(=O)O)c1O,inactive,–
CCCCCCCCCCC[C@@H](C[C@@H]1OC(=O)[C@H]1CCCCCC)OC(=O)[C@H](CC(C)C)NC=O,inactive,–
CCCCCCCC/C=C\CCCCCCCCN,inactive,–
Cc1cc(C(C)(C)C)cc(C)c1CC1=NCCN1,inactive,–
C#CC1(O)CC[C@H]2[C@@H]3CCC4=CCCC[C@@H]4[C@H]3CC[C@@]21C (stereo partly specified),26.6 µM (active),–
CC(C)Cn1cnc2c(N)nc3ccccc3c21,–,8.98% [at 19 µM] (inactive)
CC(C)=CCNc1ncnc2c1ncn2[C@@H]1O[C@H](CO)[C@@H](O)[C@H]1O,13.3 µM (active),–
CCOC(=O)NNc1ccc(N(CC)CC(C)O)nn1 (stereo unspecified),inactive,–
CCCCCCCCCCCCOCCOCCOCCOCCOCCOCCOCCOCCOCCO,inactive,–
CC(CCc1ccccc1)NCC(O)c1ccc(O)c(C(N)=O)c1 (stereo unspecified),19.3 µM (active),–
CCCCCCCCCCCCCC[N+](C)(C)C,21 µM (active) and 27.3 µM (active) and inactive,–
C#C[C@]1(OC(C)=O)CC[C@H]2[C@@H]3CCC4=C/C(=N/O)CC[C@@H]4[C@H]3CC[C@@]21CC,inactive,–
CCCCCCCCCCCCCC[N+](C)(C)Cc1ccccc1,24.7 µM (active),–
CCOC(=O)Cn1cccc1-c1nc(-c2ccc(OC)cc2)c(-c2ccc(OC)cc2)s1,inactive,–
CCN(CC)c1ccc2c(-c3ccc(S(=O)(=O)O)cc3S(=O)(=O)[O-])c3ccc(=[N+](CC)CC)cc-3oc2c1,9.99 µM (active),–
